Only some compounds are listed: those with a hit (about 6.2% of all), similar ones and a draw of the others.
ATXN viability – cell viability loss in ATXN counter-screen; S2 cells (HEK-293 line with an ATXN2-luciferase reporter) viability, CellTiter-Fluor protease fluorescence, 24 h; Potency, µM (series often up to 56.7 µM), hits mostly cytotoxic; 400,000 compounds, 0.49% hits; AID 651635; further: nearly all actives have a fitted effect of over 40% in size
HT1080 IDH1KD tx – toxicity to HT-1080 IDH1 knockdown cells (counter line); HT-1080 IDH1 knockdown viability, ATP luminescence, 48 h; Potency, µM (doses to about 46.1 µM), for inactives: at the highest dose activity, negative = toxicity, actives largely listed as cytotoxic; 360,000 compounds, 2% hits; AID 686971;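 further: 0% = DMSO wells and -100% = cell-free medium wells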
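After a 2 h attachment period, IDH1KD HT-1080 cells took pin-transferred compound for 48 h at 37 °C; ATP-based luminescence after 10 min room-temperature reagent incubation reported viability.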
KB-3-1 tox – kills parental KB-3-1 adenocarcinoma cells; KB-3-1 viability, CellTiter-Glo ATP luminescence, 72 h; Potency, µM (titrated, usually from 46.1 µM), usual class: cytotoxic; 400,000 compounds, 1.4% hits; AID 1347075; further: on the % scale 0 is the no-effect control and ±100 the full control effect; nearly all actives have a fitted effect of over 60% in size
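Cytotoxicity in the drug-sensitive parental line KB-3-1 was scored as loss of CellTiter-Glo luminescence following 72 h incubation with compound. Values come from curve fitting of normalized concentration-response data.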
KB-V1 cytotox – kills drug-selected multidrug resistant KB-V1 cells. KB-V1 MDR cells viability, CellTiter-Glo, 72 h. Potency, µM (series often up to 46.1 µM), hits mostly cytotoxic. 400,000 compounds, 3.4% hits. AID 1347076; further: on the % scale 0 is the no-effect control and ±100 the full control effect; nearly all actives have a fitted effect of over 60% in size
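qHTS viability screen in drug-selected KB-V1 MDR cells: 72 h compound treatment at 37 degrees C, ATP luminescence end point.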
ATXN2 expr inh – reduces ATXN2 reporter expression in HEK-293 cells | HEK-293 ATXN2-luciferase reporter, luminescence, 24 h | Potency, µM (titrated, usually from 57 µM), for the others: at the highest dose activity change, negative = inhibition, most hits filed as inhibitors | 360,000 compounds, 0.72% hits; further: on the % scale 0 is the no-effect control and ±100 the full control effect; nearly all actives have a fitted effect of over 55% in size
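ATXN2-luciferase reporter cells (luciferase flanked by upstream and downstream ATXN2 gene portions) were treated 24 h at 37 °C with compounds at up to 57 uM. SteadyGlo luminescence gave expression; GF-AFC fluorescence gave viability.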
HT1080-NT tox – kills 2HG-producing HT-1080-NT fibrosarcoma cells. HT-1080-NT fibrosarcoma viability, CellTiter-Glo ATP luminescence, 48 h. Potency, µM (highest dose often 46.1 µM), without a hit: top-dose activity, negative = less viability, actives largely listed as cytotoxic. 360,000 compounds, 1.6% hits;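 further: NT is the 2HG producing partner of a matched IDH1 knockdown line; 0% = DMSO-treated cells and -100% = media-only wells without cells; nearly all actives have a fitted effect of over 55% in size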
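HT-1080-NT; 750 cells/well; 5% FBS RPMI; 48 h compound, 37 degrees C; CellTiter-Glo luminescence; curve fitting and curve-class assignment.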
* marks the source's active call; other numbers are inactive results; i = inactive; ? = inconclusive; . = no result shown; ! = not active in a repeat; [ ] = remark or other dose. The call rests on the fitted dose curve; in most records, active means well fitted curve in the direction sought with a large enough effect; inconclusive means small, poorly fitted or top-dose-only effect, or another doubt; inactive means no such curve, though single readings can be large; an effect the other way counts as inactive or inconclusive. Potency means the concentration at half of the fitted maximal effect.

SMILES | ATXN viability | HT1080 IDH1KD tx | KB-3-1 tox | KB-V1 cytotox | ATXN2 expr inh | HT1080-NT tox
CCNc1nc(SCC(=O)Nc2ccc(Cl)c(Cl)c2)nc(N(C)C)n1 | i | 1% | i | i | -10% | -6%
CC(Sc1nc(=O)cc(N)n1CCc1ccccc1)C(=O)Nc1ccc(Cl)cc1 (stereo not given) | ? | . | i | i | 7% | .
Cc1nc(SCC(=O)Nc2ccc(F)cc2)c(C#N)c(C)c1CC(=O)c1ccc(Br)cc1 | ? | -11% | 16µM* | ? | ? | -14%
Cc1nnc2sc(-c3ccc(-c4ccc(Cl)c(C(F)(F)F)c4)o3)nn12 | i | 3% | i | 15µM* | 4% | 2%
C(=N\Nc1nc2ccccc2[nH]1)/c1cccc2nccnc12 | i | ? | ? | ? | ? | ?
O=C1/C(=C\c2ccc(O)cc2)SC(=S)N1Cc1ccccc1 | i | 23µM* | i | i | -37% | ?
O=C(NC1CC1)c1ccc(CN(c2ccccc2)S(=O)(=O)c2ccccc2)cc1 | i | -8% | i | ? | -14% | -8%
CCOc1ccc(CCNC(=O)CSc2nn(-c3ccc(C)c(Cl)c3)c(=S)s2)cc1OCC | i | 13% | i | 6.5µM* | 0% | 9%
COc1ccc(CCn2c(N)c(C(=O)NCc3ccco3)c3nc4ccccc4nc32)cc1OC | i | 18µM* | i | i | ? | ?
O=C(NCc1ccco1)c1ccc(OC2CCN(Cc3ccccn3)CC2)cc1 | i | -2% | i | i | . | 4%
COc1ccccc1C1CN(CCNC(=O)c2sccc2Cl)Cc2ccccc2O1 (stereo not given) | i | . | . | . | . | .
COc1ccc(C(=O)NC(=S)NNC(=O)c2ccc(NC(=O)C(C)C)cc2)cc1 | i | -15% | ? | 2.6µM* | ? | -10%
CC(=O)Oc1ccc(C(=O)Cc2ccc3ccccc3n2)c(O)c1C | i | 7% | i | i | 46% | 11%
O=C(NC1CCCCC1)C1CCCN(c2nnnn2-c2ccccc2)C1 (stereo not given) | i | -7% | i | 16µM* | -17% | 21%
CCCCCCCCN1C(=O)[C@H](CC(=O)NCc2cccc(C(F)(F)F)c2)C[C@@]2(C(=O)OC)CC(C)(C)CC=C12 | . | ? | ? | 23µM* | . | ?
COc1ccccc1-c1csc2ncnc(Sc3nnnn3C)c12 | i | . | ? | i | -18% | .
c1ccc(-c2noc(-c3cccnc3NCc3ccco3)n2)cc1 | i | . | i | i | 241% | .
Cc1ccc(Cn2ccc(NC(=O)c3cc(-c4cccc(Cl)c4)on3)n2)cc1 | ? | 6% | i | 15µM* | -20% | -22%
CSc1ccccc1NC(=O)CN(C)C(=O)c1c(C)nn(Cc2ccccc2)c1C | i | -8% | i | 21µM* | 3% | -2%
Cc1[nH]c2ccccc2c1C(c1ccccn1)N1CCC(C)CC1 (stereo not given) | i | 8% | 18µM* | ? | 25% | 3%
CCCCN(C)CCNC(=O)c1cc(-c2ccc(Cl)s2)nc2ccccc12 | i | . | i | i | -24% | .
CC(=O)N/C(=C/c1ccccc1)c1ccncc1 | . | . | i | i | . | .
CN1c2ccccc2C(C)(C)[C@]12C=Cc1cc(O)ccc1O2 | ? | 18µM* | ? | i | -14% | ?
O=C(Nc1ccc2nn(-c3ccccc3)nc2c1)c1ccc(-c2cccc(Cl)c2)o1 | ? | . | i | i | -3% | .
O=S(=O)(c1cccc(Cl)c1)N1CCC(c2nc3ccccc3[nH]2)CC1 | i | -7% | i | 8.2µM* | 0% | -6%
SMILES | ATXN viability | HT1080 IDH1KD tx | KB-3-1 tox | KB-V1 cytotox | ATXN2 expr inh | HT1080-NT tox
Cc1cccc(C(=O)N(c2ccccn2)C(C)c2ccco2)c1 (stereo not given) | i | 4% | i | i | -19% | 10%
C=CCN(CC=C)C(=O)Nc1cc(Cl)ccc1OC | i | -14% | i | 15µM* | 1% | 15%
CCCNS(=O)(=O)c1ccc(CCC(=O)Nc2cc(Cl)ccc2Oc2ccccc2)cc1 | ? | -19% | i | 8.2µM* | -28% | -10%
COc1ccc(CC(N)c2csc(NC(=O)C(c3ccccc3)c3ccccc3)n2)cc1 (stereo not given) | ? | 21µM* | ? | 21µM* | ? | ?
CC(C)C(NS(=O)(=O)c1cccc2nsnc12)C(=O)N1CCc2ccccc2C1 (stereo not given) | i | 0% | i | 18µM* | -3% | 1%
O=C1C(Cl)=C(N2CCCCC2)C(=O)C(Cl)=C1c1cnc(N2CCCCC2)s1 | ? | 16µM* | 18µM* | i | ? | ?
COc1cc(OC)c(OC)cc1NC(=O)CC1COc2ccccc2O1 (stereo not given) | i | 6% | i | 15µM* | 6% | 5%
N[C@@H](C(=O)N[C@H]1C(=O)N2C(C(=O)O)=C(Cl)CC[C@H]12)c1ccccc1 | i | . | . | . | . | .
Cc1cccc(NC(=O)C(=O)c2cc(C)n(-c3ccccc3)c2C)c1C | i | . | i | i | 27% | .
CN(C)S(=O)(=O)c1ccc(NC(=O)C2CCCN(C(=O)c3ccc(Cl)cc3)C2)cc1 (stereo not given) | i | -2% | i | i | -5% | -3%
CCC(C)(C)c1nnc(NC(=O)c2cccc([N+](=O)[O-])c2)s1 | i | -9% | i | 21µM* | 53% | -16%
OC(COc1ccc2cc(Br)ccc2c1)CN1CCCC1 (stereo not given) | ? | 13µM* | ? | ? | ? | -29%[9.24 µM]
COc1cc(NC(=S)N2CCN(C/C=C/c3ccccc3)CC2)cc(OC)c1 | i | -24% | i | i | -22% | -12%
COc1ccc(CN2CCOc3ccc(CN4CCC(Oc5cccnc5)CC4)cc3C2)cc1C | i | . | . | . | . | .
O=C1CC(c2nc(-c3ccccc3)no2)CN1c1ccc2c(c1)OCCO2 (stereo not given) | i | . | i | i | -6% | .
Cn1c(=O)c2sccc2n2c(CCC(=O)N3CCN(c4cccc(Cl)c4)CC3)nnc12 | i | . | i | i | -17% | .
O=C(Cn1cnc2c(cnn2-c2ccc(F)cc2)c1=O)N1CCN(c2ccccc2F)CC1 | i | -6% | i | 3.7µM* | -6% | -5%
O=C(Nc1ccc(Oc2ccccc2)cc1)C1CCCN(c2ncccn2)C1 (stereo not given) | i | 4% | i | 5.8µM* | -6% | 0%
Cc1nc(C)n(CC(=O)NCC2Cc3cc(-c4cccc(OC(F)(F)F)c4)ccc3O2)n1 (stereo not given) | i | . | . | . | . | .
CCOC(=O)C1=C(C)Nc2ncnn2C1c1cccs1 (stereo not given) | i | -5% | i | i | -6% | 0%
Cc1nc2ccccc2n1-c1nc(-c2ccco2)cc(C(F)(F)F)n1 | i | 5.6µM* | i | i | ? | 5.6µM*
C=C1C(=CC=C2CCC[C@]3(C)[C@@H]([C@H](C)CCCC(C)(C)O)CC[C@@H]23)C[C@@H](O)C[C@@H]1O | . | . | . | . | 35% | .
O=C(Nc1ccc(N2CCC(c3ccccc3)C2)c(C(=O)O)c1)c1ccc(Cl)cc1 (stereo not given) | i | . | i | i | -2% | .
